Here are results for three molecules from PubChem BioAssay (EPA / NIEHS).

Activity calls are given as the source filed them. Rule for the calls: active = hit-call score of the fitted dose curve at least 0.9, where 1 is the maximum; inactive = score below 0.9.

The nature of test [1]: ATG_M_32_CIS: Attagene CIS-FACTORIAL HepG2 Assay for M32 Transcription Factor (Internal Marker) (AID 2282949).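 Note: background control marker of the multiplexed CIS panel rather than a real target.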 To be noted: HepG2 Attagene cis-factorial M32 reporter, mRNA; actives raise or lower the signal. In outline: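 Following 24 h chemical exposure of HepG2 cells transiently expressing cis-promoter reporter constructs, reporter transcript levels were determined by RT-PCR with fluorescent labelling and capillary electrophoresis, then fitted bidirectionally against DMSO.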

Test [2] can be described thus: ATG_M_06_CIS: Attagene CIS-FACTORIAL HepG2 Assay for M06 Transcription Factor (Internal Marker) (AID 2282950). Particulars: HepG2 Attagene CIS-FACTORIAL M06 internal marker reporter; actives raise or lower the signal. Summed up: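 Cells (HepG2, transiently carrying cis-driven reporter units) receive chemical for 24 h before RNA isolation. Reporter cDNA is PCR-amplified, FAM-labelled by primer extension, HpaI-digested and sized on a capillary analyser.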

Test [3] has as its target Hypoxia-inducible factor 1-alpha (Homo sapiens) (UniProt Q16665). Nature of the test: ATG_HIF1a_CIS: Attagene CIS-FACTORIAL HepG2 Assay for human Hypoxia Inducible Factor 1 (HIF1A) (AID 2282951). Particulars: HepG2 Attagene cis-factorial HIF1a reporter transcription; actives raise or lower the signal. In outline:
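Fluorescence intensity of capillary-separated, 6-FAM-labelled reporter amplicons gives mRNA induction in HepG2 cells carrying transfected cis-promoter reporter units; cells exposed 24 h, responses fitted up or down from DMSO.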

The target in test [4] is Hepatocyte nuclear factor 6 (Homo sapiens) (UniProt Q9UBC0). Nature of the test: ATG_HNF6_CIS: Attagene CIS-FACTORIAL HepG2 Assay for human Hepatocyte Nuclear Factor 6 (HNF6) (AID 2282952). To be noted: HepG2 Attagene cis-factorial HNF6 reporter transcription; actives raise or lower the signal. In outline: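 HepG2 cells transiently transfected with cis-element-driven multiple reporter transcription units, dosed 24 h; reporter mRNA quantified by RT-PCR, FAM primer extension, HpaI digestion and capillary electrophoresis; bidirectional fit versus DMSO baseline.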

Test [5] concerns the target Heat shock factor protein 1 (Homo sapiens) (UniProt Q00613). Nature of the test: ATG_HSE_CIS: Attagene CIS-FACTORIAL HepG2 Assay for human Heat Shock Transcription Factor 1 (HSE) (AID 2282953). Particulars: HepG2 HSE cis-reporter, Attagene RNA transcription; actives raise or lower the signal. Summed up:
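Liver-derived HepG2 cells carry transiently introduced multiple reporter units governed by cis promoters. Reporter RNA measured 24 h post-dose through reverse transcription, PCR amplification, fluorescent labelling and capillary electrophoresis, normalised to DMSO.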

A short description of test [6]: ATG_MRE_CIS: Attagene CIS-FACTORIAL HepG2 Assay for human Metal Responsive Element (MRE) (AID 2282954). Particulars: HepG2 MRE cis-reporter transcription, Attagene multiplex; actives raise or lower the signal. In outline:
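HepG2 cells transiently transfected with multiple cis-element reporter units measure endogenous MTF1-driven transcription. After 24 h compound exposure, reporter mRNA is quantified by RT-PCR with 6-FAM labelling, HpaI digestion and capillary electrophoresis; bidirectional fits versus DMSO.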

Test [7] in a line: ATG_PBREM_CIS: Attagene CIS-FACTORIAL HepG2 Assay for human Phenobarbital-responsive Enhancer Module (PBREM) (AID 2282955). Particulars: HepG2 PBREM cis-reporter, Attagene multiplexed transcription; actives raise or lower the signal. In outline:
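Cells were transfected with cis-element reporter units and treated for 24 h, after which RNA was extracted and reporter transcripts measured by RT-PCR and capillary electrophoresis.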

Test [8] addresses Paired box protein Pax-6 (Homo sapiens) (UniProt P26367). In words: ATG_Pax6_CIS: Attagene CIS-FACTORIAL HepG2 Assay for human Paired Box 6 (PAX6) (AID 2282956). Particulars: HepG2 CIS-FACTORIAL PAX6 reporter transcription, RNA readout; actives raise or lower the signal. Summed up:
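Multiplexed cis-reporter HepG2 system; 24 h treatment; reporter mRNA read by RT-PCR/CE fluorescence; bidirectional fit vs DMSO.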

Test [9] is described as follows: ATG_PXRE_CIS: Attagene CIS-FACTORIAL HepG2 Assay for human Pregnane X Receptor Element (PXRE) (AID 2282957). To be noted: HepG2 Attagene CIS-FACTORIAL PXRE reporter, mRNA; actives raise or lower the signal. Summed up:
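HepG2 cells transiently transfected with cis-regulated multiple reporter transcription units; endogenous factor activity measured as reporter mRNA 24 h after dosing. RT-PCR, fluorescent primer extension, HpaI digestion, capillary electrophoresis; bidirectional fit versus DMSO baseline.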

The nature of test [10]: ATG_PPRE_CIS: Attagene CIS-FACTORIAL HepG2 Assay for human Peroxisome Proliferator-activated Response Element (PPRE) (AID 2282958). Particulars: HepG2 PPRE cis-element reporter, Attagene transcription factor profiling; actives raise or lower the signal. Summed up: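 In this cell-based multiplex, a PPRE cis element drives a reporter sequence in transiently transfected HepG2 cells. Following 24 h treatment, labeled cDNA amplicons are sized and quantified by capillary electrophoresis, with DMSO defining baseline.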

Test [11] in a line: ATG_RORE_CIS: Attagene CIS-FACTORIAL HepG2 Assay for human RAR-related Orphan Receptor Element (RORE) (AID 2282959). Particulars: HepG2 Attagene cis-factorial RORE reporter, mRNA; actives raise or lower the signal. Summed up: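 Endogenous factor activity at a cis response element is read as reporter transcript levels in HepG2 cells, 24 h post-dose. Transcripts are quantified by RT-PCR with capillary electrophoresis, and data fitted in both directions against DMSO.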

Test [12] can be described thus: ATG_Sox_CIS: Attagene CIS-FACTORIAL HepG2 Assay for human SRY-box transcription factor (SOX) (AID 2282960). To be noted: HepG2 Attagene cis-factorial SOX reporter, mRNA; actives raise or lower the signal. Summed up:
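Measures mRNA induction of a SOX1-associated reporter in HepG2 after 24 h dosing. Fluorescently labelled RT-PCR fragments are separated by capillary electrophoresis, and gain or loss relative to DMSO control is fitted.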

Test [13] deals with Transcription factor Sp1 (Homo sapiens) (UniProt P08047). Nature of the test: ATG_Sp1_CIS: Attagene CIS-FACTORIAL HepG2 Assay for human Specificity Protein 1 (Sp1) (AID 2282961). To be noted: HepG2 Sp1 cis-reporter transcription, actives raise or lower the signal. Summed up:
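Cells: HepG2, transiently transfected with cis-regulated multiplexed reporters. Exposure: 24 h. Detection: reporter transcripts amplified, fluorescently labeled, restriction-digested and sized by capillary electrophoresis. Analysis: bidirectional fit relative to DMSO.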

Test [14] is described as follows: ATG_SREBP_CIS: Attagene CIS-FACTORIAL HepG2 Assay for human Sterol Regulatory Element Binding (SREBP) (AID 2282962). To be noted: HepG2 Attagene cis-factorial SREBP reporter, mRNA; actives raise or lower the signal. In outline: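 mRNA induction of transfected cis-promoter reporters in HepG2 cells, 24 h post-dose. Detection: RT-PCR with 6-FAM-labelled products, HpaI digest, capillary electrophoresis. DMSO served as negative control and baseline.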

Test [15] concerns the target Signal transducer and activator of transcription 3 (Homo sapiens) (UniProt P40763). Nature of the test: ATG_STAT3_CIS: Attagene CIS-FACTORIAL HepG2 Assay for human Signal Transducer and Activator of Transcription 3 (STAT3) (AID 2282963). Particulars: HepG2, Attagene cis-factorial STAT3 reporter transcription; actives raise or lower the signal. In outline: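 HepG2 cells transiently transfected with cis-element-driven multiple reporter transcription units; after 24 h chemical exposure, reporter mRNA measured by RT-PCR, 6-FAM primer-extension labelling, HpaI digestion and capillary electrophoresis. Bidirectional fitting versus DMSO baseline.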

Test [16] can be described thus: ATG_TA_CIS: Attagene CIS-FACTORIAL HepG2 Assay for human TA Basal Promoter (AID 2282964). To be noted: HepG2 Attagene CIS-factorial TA basal promoter reporter; actives raise or lower the signal. Summed up:
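Background internal-marker endpoint from a 52-component HepG2 cis-reporter panel. Cells treated 24 h; reporter transcripts quantified via RT-PCR and CE fluorescence against DMSO baseline.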

Test [17] in a line: ATG_TAL_CIS: Attagene CIS-FACTORIAL HepG2 Assay for human TAL Basal Promoter (AID 2282966).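 Note: background control endpoint measuring basal TAL promoter reporter mRNA not a specific factor.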 Particulars: HepG2 Attagene cis-factorial TAL promoter reporter; actives raise or lower the signal. Summed up: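 HepG2 cells were transiently transfected with promoter-driven multiplexed reporter units and dosed for 24 h. Reporter mRNA was measured by RT-PCR with capillary electrophoresis fluorescence; bidirectional fits used DMSO as baseline, serving as a background control.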

Test [18] in a line: ATG_TGFb_CIS: Attagene CIS-FACTORIAL HepG2 Assay for human Transforming Growth Factor (TGF) (AID 2282967). To be noted: HepG2 Attagene CIS TGFb reporter, mRNA transcription; actives raise or lower the signal. In outline:
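Liver HepG2 line, cis-factorial reporter panel, 24 h dosing. Quantitation: RT-PCR products labeled with 6-FAM, cut with HpaI, resolved by capillary electrophoresis; DMSO-referenced bidirectional analysis.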

Test [19] is described as follows: ATG_VDRE_CIS: Attagene CIS-FACTORIAL HepG2 Assay for human Vitamin D Receptor Element (VDRE) (AID 2282968). Particulars: HepG2 VDRE cis-reporter transcription, actives raise or lower the signal. Summed up: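 HepG2 cells transiently transfected with cis-element reporter units, dosed 24 h; reporter mRNA measured by RT-PCR, 6-FAM labeling, HpaI digestion and capillary electrophoresis. Activity fitted bidirectionally against DMSO baseline.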

The nature of test [20]: ATG_TCF_b_cat_CIS: Attagene CIS-FACTORIAL HepG2 Assay for human T-Cell-Factor with beta-catenin (TCF/b-cat) (AID 2282965). Particulars: HepG2 TCF/beta-catenin cis-reporter transcription, actives raise or lower the signal. Summed up: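 HepG2 cells transiently transfected with multiple cis-promoter-regulated reporter transcription units, so endogenous transcription factor activity is measured. Reporter mRNA read 24 hours after dosing by RT-PCR, fluorescent labelling and capillary electrophoresis; bidirectional fitting against DMSO.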

Sequence of Heat shock factor protein 1 (Homo sapiens) (Q00613 whole entry, looked up): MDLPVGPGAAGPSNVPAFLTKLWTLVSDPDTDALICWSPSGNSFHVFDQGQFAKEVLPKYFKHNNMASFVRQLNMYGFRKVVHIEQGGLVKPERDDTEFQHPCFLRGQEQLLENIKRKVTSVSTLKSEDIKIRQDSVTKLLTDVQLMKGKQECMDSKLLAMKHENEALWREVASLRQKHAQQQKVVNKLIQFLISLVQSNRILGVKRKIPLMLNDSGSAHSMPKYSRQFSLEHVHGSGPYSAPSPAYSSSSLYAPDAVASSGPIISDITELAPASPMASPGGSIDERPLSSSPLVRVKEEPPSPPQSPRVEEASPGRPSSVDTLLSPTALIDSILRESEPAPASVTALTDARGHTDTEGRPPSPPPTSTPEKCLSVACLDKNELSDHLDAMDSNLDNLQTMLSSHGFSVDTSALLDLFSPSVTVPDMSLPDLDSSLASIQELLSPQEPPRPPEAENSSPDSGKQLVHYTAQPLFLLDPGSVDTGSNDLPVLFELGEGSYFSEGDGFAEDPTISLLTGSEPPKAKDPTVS
Sequence of Paired box protein Pax-6 (Homo sapiens) (P26367 whole entry, looked up): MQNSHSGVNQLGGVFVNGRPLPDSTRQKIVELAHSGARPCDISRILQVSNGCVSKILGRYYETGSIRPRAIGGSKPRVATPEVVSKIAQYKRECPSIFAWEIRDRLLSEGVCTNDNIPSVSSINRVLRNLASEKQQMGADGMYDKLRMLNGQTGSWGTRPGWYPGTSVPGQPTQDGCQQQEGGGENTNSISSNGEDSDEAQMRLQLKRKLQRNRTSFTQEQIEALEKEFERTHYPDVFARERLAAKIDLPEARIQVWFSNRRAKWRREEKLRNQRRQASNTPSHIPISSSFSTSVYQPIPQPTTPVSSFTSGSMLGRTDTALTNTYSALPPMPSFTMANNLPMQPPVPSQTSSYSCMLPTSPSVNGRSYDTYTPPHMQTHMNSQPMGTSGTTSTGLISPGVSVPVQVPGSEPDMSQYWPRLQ
Sequence of Signal transducer and activator of transcription 3 (Homo sapiens) (P40763 whole entry, looked up): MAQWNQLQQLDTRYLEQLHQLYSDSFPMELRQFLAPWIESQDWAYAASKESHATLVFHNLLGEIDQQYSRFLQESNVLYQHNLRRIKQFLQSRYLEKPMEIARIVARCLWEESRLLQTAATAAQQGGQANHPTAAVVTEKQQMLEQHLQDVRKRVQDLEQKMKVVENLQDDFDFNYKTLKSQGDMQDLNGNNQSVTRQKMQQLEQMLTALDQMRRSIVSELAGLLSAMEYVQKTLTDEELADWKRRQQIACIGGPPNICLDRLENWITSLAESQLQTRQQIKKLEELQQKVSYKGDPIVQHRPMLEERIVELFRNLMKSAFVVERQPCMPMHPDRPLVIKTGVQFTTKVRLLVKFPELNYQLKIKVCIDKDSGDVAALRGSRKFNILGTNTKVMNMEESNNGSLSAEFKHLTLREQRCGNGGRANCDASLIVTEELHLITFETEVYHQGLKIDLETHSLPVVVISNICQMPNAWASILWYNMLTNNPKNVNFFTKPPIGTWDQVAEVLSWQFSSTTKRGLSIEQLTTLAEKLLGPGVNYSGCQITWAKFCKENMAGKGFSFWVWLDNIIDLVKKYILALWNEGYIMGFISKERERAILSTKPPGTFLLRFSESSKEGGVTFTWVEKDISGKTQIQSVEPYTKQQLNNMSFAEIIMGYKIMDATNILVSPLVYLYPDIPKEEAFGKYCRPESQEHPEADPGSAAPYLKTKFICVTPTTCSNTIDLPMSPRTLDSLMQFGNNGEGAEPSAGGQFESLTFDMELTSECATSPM
Sequence of Hypoxia-inducible factor 1-alpha (Homo sapiens) (Q16665 whole entry, looked up): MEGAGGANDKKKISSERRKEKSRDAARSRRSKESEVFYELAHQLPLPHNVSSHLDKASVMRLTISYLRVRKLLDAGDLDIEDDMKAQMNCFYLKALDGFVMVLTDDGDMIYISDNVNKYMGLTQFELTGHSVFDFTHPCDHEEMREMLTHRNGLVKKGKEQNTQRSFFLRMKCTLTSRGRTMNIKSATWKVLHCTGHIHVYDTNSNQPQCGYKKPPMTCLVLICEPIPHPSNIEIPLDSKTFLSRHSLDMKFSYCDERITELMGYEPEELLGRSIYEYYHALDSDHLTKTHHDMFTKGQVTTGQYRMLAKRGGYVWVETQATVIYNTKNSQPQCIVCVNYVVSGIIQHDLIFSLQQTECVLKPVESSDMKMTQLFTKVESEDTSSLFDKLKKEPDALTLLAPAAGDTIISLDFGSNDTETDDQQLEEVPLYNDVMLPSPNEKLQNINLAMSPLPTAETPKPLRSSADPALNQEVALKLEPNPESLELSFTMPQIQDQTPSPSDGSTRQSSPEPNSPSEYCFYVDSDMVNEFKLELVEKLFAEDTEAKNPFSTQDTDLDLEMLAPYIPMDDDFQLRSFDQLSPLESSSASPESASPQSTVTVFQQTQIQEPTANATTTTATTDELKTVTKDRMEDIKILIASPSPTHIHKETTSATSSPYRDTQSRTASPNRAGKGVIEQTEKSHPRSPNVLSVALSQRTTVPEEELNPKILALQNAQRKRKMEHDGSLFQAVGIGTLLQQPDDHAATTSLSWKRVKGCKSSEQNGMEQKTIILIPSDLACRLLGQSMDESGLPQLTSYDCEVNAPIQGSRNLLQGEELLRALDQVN
Sequence of Hepatocyte nuclear factor 6 (Homo sapiens) (Q9UBC0 whole entry, looked up): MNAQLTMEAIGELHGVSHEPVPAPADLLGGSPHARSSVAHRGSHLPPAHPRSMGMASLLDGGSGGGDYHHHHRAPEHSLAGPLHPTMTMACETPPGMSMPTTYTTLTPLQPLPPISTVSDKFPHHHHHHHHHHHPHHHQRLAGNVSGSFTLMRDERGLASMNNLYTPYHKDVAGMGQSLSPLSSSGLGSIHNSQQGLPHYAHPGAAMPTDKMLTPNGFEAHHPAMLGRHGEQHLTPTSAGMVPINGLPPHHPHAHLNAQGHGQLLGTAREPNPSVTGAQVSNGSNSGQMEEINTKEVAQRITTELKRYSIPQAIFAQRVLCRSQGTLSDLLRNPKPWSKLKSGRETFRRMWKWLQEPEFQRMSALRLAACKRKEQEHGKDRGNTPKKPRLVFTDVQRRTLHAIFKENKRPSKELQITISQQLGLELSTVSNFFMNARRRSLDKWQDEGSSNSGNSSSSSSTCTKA
Sequence of Transcription factor Sp1 (Homo sapiens) (P08047 whole entry, looked up): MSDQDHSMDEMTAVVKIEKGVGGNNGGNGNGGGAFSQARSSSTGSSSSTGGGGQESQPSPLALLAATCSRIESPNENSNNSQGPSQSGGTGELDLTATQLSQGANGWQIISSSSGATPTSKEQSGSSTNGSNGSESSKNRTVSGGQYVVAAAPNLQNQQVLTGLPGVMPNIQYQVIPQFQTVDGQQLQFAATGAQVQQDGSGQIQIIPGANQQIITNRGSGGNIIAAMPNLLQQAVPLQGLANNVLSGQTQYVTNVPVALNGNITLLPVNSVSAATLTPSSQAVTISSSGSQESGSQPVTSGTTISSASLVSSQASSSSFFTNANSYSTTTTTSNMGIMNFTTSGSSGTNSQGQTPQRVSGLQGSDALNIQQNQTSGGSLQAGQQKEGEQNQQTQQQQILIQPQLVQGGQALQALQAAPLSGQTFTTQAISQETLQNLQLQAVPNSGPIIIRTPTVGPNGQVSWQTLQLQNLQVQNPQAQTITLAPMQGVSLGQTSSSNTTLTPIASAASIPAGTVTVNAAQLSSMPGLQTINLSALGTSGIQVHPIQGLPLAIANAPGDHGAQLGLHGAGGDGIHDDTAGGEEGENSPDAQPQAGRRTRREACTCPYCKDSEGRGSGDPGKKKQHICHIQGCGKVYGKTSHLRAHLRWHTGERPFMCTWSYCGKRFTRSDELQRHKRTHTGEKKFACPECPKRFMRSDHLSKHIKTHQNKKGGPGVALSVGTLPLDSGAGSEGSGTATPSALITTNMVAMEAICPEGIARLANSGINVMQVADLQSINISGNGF

In the case of `O=[N+]([O-])c1ccc(Cl)c([N+](=O)[O-])c1`, the molecule was classed as inactive in test [1], in test [2], in test [3], in [4], in test [6] and in test [7]. The molecule was called inactive in test [8], in test [9], in test [10], in test [11], in [12] and in [13]. The molecule was called inactive in [14], in [16], in test [17] and in test [19]. Moreover, the figures for the AC50 in [5], in test [15] and in [18] were 6.97 µM (active), 5.93 µM (active) and 3.71 µM (active), respectively.

For the molecule `CC(=O)C(F)(F)C(F)(F)F`, the call in test [1], in test [2], in test [3], in test [4], in test [5] and in test [6] was inactive. The outcome in [7], in test [8], in test [9], in [10], in [11] and in test [12] was inactive. Moreover, the call in test [13], in [14], in [15], in test [16], in test [20] and in test [17] was inactive. Moreover, the molecule was called inactive in test [18] and in [19].

On to `O=C(O)c1cc(I)cc(I)c1I`, for which the molecule was called inactive in test [1], in test [2], in test [3], in test [4], in [5] and in test [6]. For the same molecule, the outcome in [7], in test [8], in test [11], in test [12], in test [13] and in test [14] was inactive. The molecule was classed as inactive in [15], in test [16], in test [20], in [17], in [18] and in [19]. For the same molecule, the concentration at half-maximal activity (AC50) in [9] was 30.3 µM (active); in test [10], 27.8 µM (active).
